Screening data deposited in PubChem by The Scripps Research Institute Molecular Screening Center.
ssDAF12 agonist: S. stercoralis DAF-12 nuclear receptor activators, primary screen, cell-based, luminescence, HEK293, GRIP1 co-expression, lit1-tk-luc | Nuclear hormone receptor DAF-12 (Strongyloides stercoralis) | HEK293 ssDAF-12/GRIP1 lit1-tk-luc reporter; % of 3 µM dafachronic acid response | activation, % at 6.8 µM | actives 1% (n = 370,000);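 active = activation above the mean over all tested compounds plus 3 SD, cut at about 0.9% in these data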;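 note: 0% = DMSO-only wells and 100% = 3 µM delta7-dafachronic acid wells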
hgDAF-12 ag: H. glycines DAF-12 receptor agonists, primary screen, cell-based, luminescence, HEK293, GAL4 fusion, UAS-luciferase; HEK293 GAL4-hgDAF12 UAS-luciferase reporter, agonist luminescence; normalized to butyrate control; activation, % at 6.8 µM; actives 1.8% (n = 370,000); AID 687014, 2013;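 active = activation above a cutoff set at the mean of all screened compounds plus 3 SD, cut at about 10% in these data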;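 note: 0% = DMSO wells and 100% = sodium butyrate wells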
hcDAF12 agonist: H. contortus DAF-12 nuclear receptor activators, primary screen, cell-based, luminescence, HEK293, lit1-tk-luc reporter. actives 1.4% (n = 370,000). HEK293 hcDAF-12 lit1-tk-luc reporter; 0% DMSO, 100% Δ7-dafachronic acid. activation, % at 6.8 µM. AID 652067, 2013;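 active = activation above the mean of all tested compounds plus 3 SD, cut at about 5.5% in these data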;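 note: 100% = response to 3 µM Δ7-dafachronic acid high control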
AHR activator: AHR activators, primary screen, cell-based, luminescence, luciferase reporter, human; activation, % at 5 µM; AID 2796, 2010; actives 2.5% (n = 320,000); AHR-responsive luciferase reporter cells; Aryl hydrocarbon receptor (Homo sapiens), P35869; in the data active = activation above about 47%;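 note: 0% = vehicle wells and 100% = reference agonist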
DAX1 inh-1: DAX1 (NR0B1) inhibitors on StAR promoter, primary screen, cell-based, luminescence, SF-1 (NR5A1), full-length DAX-1; HEK293T StAR-luciferase reporter, SF-1/DAX-1 repression relief; inhibition, % at 6.8 µM; actives 1.1% (n = 370,000);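 active = inhibition above the mean over all tested compounds plus 3 SD, cut at about 3.6% in these data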;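 note: 0% = DAX-1 cells with DMSO and 100% = cells lacking DAX-1 with DMSO; higher inhibition means more luminescence from relief of DAX-1 repression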
DAX1 inh-2: DAX1 (NR0B1) inhibitors, primary screen, cell-based, HEK293, Gal4-DAX1, luciferase luminescence; Nuclear receptor subfamily 0 group B member 1 (Homo sapiens), P51843; HEK293 Gal4-DAX1 luciferase reporter; inhibition, % at 6.75 µM; actives 0.99% (n = 340,000);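 active = inhibition above the mean over all tested compounds plus 3 SD, cut at about 4.2% in these data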;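 note: 0% = DAX1-transfected cells with DMSO and 100% = empty-vector control cells with DMSO; inhibition shows as a rise in luminescence from relieved DAX1 repression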
Target sequence (P51843 207-470 limits assumed): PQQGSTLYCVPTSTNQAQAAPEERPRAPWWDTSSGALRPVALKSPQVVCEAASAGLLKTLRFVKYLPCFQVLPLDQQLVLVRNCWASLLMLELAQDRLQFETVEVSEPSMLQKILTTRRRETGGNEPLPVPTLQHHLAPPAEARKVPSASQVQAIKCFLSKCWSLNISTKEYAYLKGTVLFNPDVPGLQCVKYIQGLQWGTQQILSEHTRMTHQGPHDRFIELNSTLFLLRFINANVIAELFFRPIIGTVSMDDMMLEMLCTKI
Starred values were filed as active, the others as inactive. An excerpt weighted towards active compounds, which were near 5.7% of everything screened.

How did CC(C)C(=O)Nc1cccc(-c2cnc3ccccc3n2)c1 do in these assays?
ssDAF12 agonist: -1; hgDAF-12 ag: 3; hcDAF12 agonist: -2; AHR activator: -2; DAX1 inh-1: 1; DAX1 inh-2: 0

What do the screens show for `CC(C)(C)Nc1nc(Cl)nc(Nc2ccccc2)n1`?
ssDAF12 agonist: 0; hgDAF-12 ag: 11*; hcDAF12 agonist: 4; AHR activator: 8; DAX1 inh-1: 2; DAX1 inh-2: 2

How did COc1ccc(-c2nnn(CC(=O)N(CCCN3CCOCC3)C(C(=O)NC3CCCC3)c3ccc(C)o3)n2)cc1 (configuration not stated) do in these assays?
ssDAF12 agonist: -2; hgDAF-12 ag: 3; hcDAF12 agonist: -1; AHR activator: -1; DAX1 inh-1: 0; DAX1 inh-2: 2

How did COc1ccc(-c2ccc3c(c2)S(=O)(=O)c2cccc(C(=O)NCc4cccc(OC(F)(F)F)c4)c2C3=O)cc1OC do in these assays?
AHR activator: 2; DAX1 inh-2: 0

What do the screens show for `Cc1ccc(NC(=O)CSc2nccn2C)cc1F`?
ssDAF12 agonist: 0; hgDAF-12 ag: 3; hcDAF12 agonist: 2; AHR activator: 9; DAX1 inh-1: 4.4*; DAX1 inh-2: 1

What do the screens show for `CC(=O)Oc1ccc(C(=O)Cc2ccc3ccccc3n2)c(O)c1C`?
ssDAF12 agonist: -1; hgDAF-12 ag: 6; hcDAF12 agonist: 2; AHR activator: 2; DAX1 inh-1: 1; DAX1 inh-2: 0

How did CCNC(=S)Nc1ccc(Oc2ccccc2)cc1 do in these assays?
ssDAF12 agonist: -1; hgDAF-12 ag: 2; hcDAF12 agonist: 1; AHR activator: 3; DAX1 inh-1: 0; DAX1 inh-2: 0

What do the screens show for `COc1ccc(-c2cn3cc([N+](=O)[O-])ccc3n2)cc1OC`?
ssDAF12 agonist: -2; hgDAF-12 ag: 8; hcDAF12 agonist: -1; AHR activator: -5; DAX1 inh-1: 0; DAX1 inh-2: 3

What do the screens show for `NC(=O)c1c(-c2ccc(Cl)cc2Cl)csc1NC(=O)Cc1ccccc1`?
ssDAF12 agonist: -2; hgDAF-12 ag: -9; hcDAF12 agonist: -4; AHR activator: -3; DAX1 inh-1: -3; DAX1 inh-2: -4

What do the screens show for `c1ccc(-c2nnc(NC3=NCCC3)o2)cc1`?
ssDAF12 agonist: 0; hgDAF-12 ag: 10; hcDAF12 agonist: 5; AHR activator: 9; DAX1 inh-1: 4.1*; DAX1 inh-2: -1

What do the screens show for `O=C(CN1C(=O)c2ccccc2S1(=O)=O)c1ccc(Cl)cc1Cl`?
ssDAF12 agonist: -3; hgDAF-12 ag: -17; hcDAF12 agonist: -9; AHR activator: -16; DAX1 inh-1: -12; DAX1 inh-2: -5

Results for CCOc1ccc(C(=O)Nc2nnn(CC)n2)cc1 ?
ssDAF12 agonist: 0; hgDAF-12 ag: 12*; hcDAF12 agonist: 5; AHR activator: 28; DAX1 inh-1: 1; DAX1 inh-2: 0

Results for COc1ccccc1Cn1c(/C=C/c2ccccc2)nc2ccccc21 ?
ssDAF12 agonist: -1; hgDAF-12 ag: 8; hcDAF12 agonist: 2; AHR activator: 64*; DAX1 inh-1: 1; DAX1 inh-2: 0

Results for N#Cc1ccccc1NC(=O)C1SC(=Nc2ccccc2)C(C(=O)Nc2ccc(Cl)cc2)=C1N (configuration not stated) ?
ssDAF12 agonist: -1; hgDAF-12 ag: 1; hcDAF12 agonist: -2; AHR activator: 29; DAX1 inh-1: 0; DAX1 inh-2: 0

How did Cc1cc([N+](=O)[O-])ccc1NC(=O)/C=C/c1cccs1 do in these assays?
ssDAF12 agonist: -1; hgDAF-12 ag: 12*; hcDAF12 agonist: -1; AHR activator: 2; DAX1 inh-1: -1; DAX1 inh-2: 1

Results for COc1ccc(CC(=O)c2ccc(O)cc2O)cc1 ?
ssDAF12 agonist: 0; hgDAF-12 ag: 7; hcDAF12 agonist: 1; AHR activator: 0; DAX1 inh-1: 3; DAX1 inh-2: 5.8*

How did CCc1ccc(OCc2nnc(-c3ccccc3Br)o2)cc1 do in these assays?
ssDAF12 agonist: 0; hgDAF-12 ag: 2; hcDAF12 agonist: 3; AHR activator: 8; DAX1 inh-1: -1; DAX1 inh-2: 0

How did Cc1ccc(C(=O)Cn2c(=N)n(CCN3CCOCC3)c3ccccc32)cc1 do in these assays?
ssDAF12 agonist: -1; hgDAF-12 ag: 2; hcDAF12 agonist: 3; AHR activator: 34; DAX1 inh-1: 0; DAX1 inh-2: 0

What do the screens show for `CN(C)CC[n+]1ccc(C(=O)c2ccccc2)cc1`?
ssDAF12 agonist: 0; hgDAF-12 ag: 0; hcDAF12 agonist: -1; AHR activator: 0; DAX1 inh-1: 0; DAX1 inh-2: 5.1*

What do the screens show for `O=C(O)c1cccc(N/N=C/c2ccc(OC(F)(F)F)cc2)c1`?
ssDAF12 agonist: 0; hgDAF-12 ag: 8; hcDAF12 agonist: 4; AHR activator: 2; DAX1 inh-1: 2; DAX1 inh-2: -4

What do the screens show for `COc1ccccc1NC(=O)CSc1ccc2nnc(-c3cccnc3)n2n1`?
ssDAF12 agonist: -1; hgDAF-12 ag: -3; hcDAF12 agonist: 0; AHR activator: 79*; DAX1 inh-1: 1; DAX1 inh-2: 3

How did Cc1ccc(C)c(NC(=O)C(Sc2ncnc3ccccc23)c2ccccc2)c1 (configuration not stated) do in these assays?
AHR activator: 10; DAX1 inh-2: 0

How did CCc1ccc(NC(=O)Cn2c(=O)n(CCC(=O)NC3CCN(Cc4ccccc4)CC3)c(=O)c3ccccc32)cc1 do in these assays?
ssDAF12 agonist: -2; hgDAF-12 ag: 4; hcDAF12 agonist: -2; AHR activator: 1; DAX1 inh-1: 0; DAX1 inh-2: 1

What do the screens show for `CN(Cc1ccccc1)C(=O)c1ccc(Nc2nc(CN)cs2)nc1`?
ssDAF12 agonist: -1; hgDAF-12 ag: 2; hcDAF12 agonist: 2; DAX1 inh-1: 1

How did COC(=O)C(C)Oc1ccc(-c2nccc(-c3cccs3)n2)cc1 (configuration not stated) do in these assays?
ssDAF12 agonist: -1; hgDAF-12 ag: 6; hcDAF12 agonist: 0; AHR activator: 16; DAX1 inh-1: 1; DAX1 inh-2: 0
